Shown are actives, neighbours in structure and some others; about 7.3% of the full set was active somewhere.
NPC1 prom act = NPC1 promoter activation. Huh7 NPC1 promoter luciferase reporter, 24 h. 2.4% of 320,000 active. Potency, µM (titrated, usually from 9.22 µM), for inactives: at the top dose activation, usual class: activators; further: % of control where 0% means no effect; nearly all actives have a fitted effect of over 60% in size
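Compounds in DMSO were transferred onto Huh7 NPC1-luciferase reporter cells pre-incubated 2 h; after 24 h at 37 °C, Amplite reagent was dispensed and luminescence recorded 10 min later.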
SMN2 splice enh = enhancers of SMN2 splice variant expression; Potency, µM (top dose mostly 46.1 µM), without a hit: at the top dose activity change, positive = activation, hits mostly activators; 2.8% of 210,000 active; HEK293 SMN2-luciferase splicing reporter, luminescence, 30-36 h; AID 1458; further: % of control where 0% means no effect; nearly all actives have a fitted effect of over 55% in size
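qHTS luciferase splicing reporter: luminescence rises when SMN2 exon 7 is included in transfected HEK293 cells. Compound exposure lasted 30-36 h at 37C, with 4.5 mM final sodium butyrate as control, followed by a ONE-Glo read.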
FLuc counter = inhibits or activates purified firefly luciferase, miR-21 counter-screen. P08659. purified FLuc, Km substrates, luminescence inhibition. Potency, µM (top dose mostly 57.5 µM), inactives show top-dose activity change, negative = inhibition, most hits filed as inhibitors. 6.9% of 360,000 active. AID 588342;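 further: plate controls were vehicle for no effect and reference inhibitor for full effect; nearly all actives have a fitted effect of over 55% in size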
Target sequence (P08659 whole entry, looked up): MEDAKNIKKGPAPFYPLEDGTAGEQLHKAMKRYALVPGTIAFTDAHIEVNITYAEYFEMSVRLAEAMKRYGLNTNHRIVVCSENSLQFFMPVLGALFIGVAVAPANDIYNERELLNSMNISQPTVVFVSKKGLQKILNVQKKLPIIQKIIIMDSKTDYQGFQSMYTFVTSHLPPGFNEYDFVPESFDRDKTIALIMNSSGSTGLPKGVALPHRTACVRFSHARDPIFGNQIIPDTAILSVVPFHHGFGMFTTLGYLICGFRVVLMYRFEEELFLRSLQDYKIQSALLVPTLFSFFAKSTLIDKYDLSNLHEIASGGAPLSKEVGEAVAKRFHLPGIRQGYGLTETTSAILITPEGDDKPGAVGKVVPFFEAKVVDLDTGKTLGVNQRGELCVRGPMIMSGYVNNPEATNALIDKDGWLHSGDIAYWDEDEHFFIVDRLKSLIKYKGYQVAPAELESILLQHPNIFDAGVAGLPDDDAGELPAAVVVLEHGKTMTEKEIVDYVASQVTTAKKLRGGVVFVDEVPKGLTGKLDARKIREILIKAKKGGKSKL
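Biochemical qHTS of compounds, final roughly 60 µM downward over six points, against 10 nM purified firefly luciferase using Km concentrations of substrates (10 uM D-luciferin, 10 uM ATP) in Tris acetate pH 7.5 buffer; luminescence output.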
KinaseGlo FLuc = counter-screen: inhibitors of Kinase-Glo firefly luciferase | Kinase-Glo luciferase, ATP luminescence, 8 min | Potency, µM (highest dose often 38.3 µM), without a hit: top-dose activity change, negative = inhibition, most hits filed as inhibitors | 0.28% of 200,000 active | Q27757; further: on the % scale 0 is the no-effect control and ±100 the full control effect; nearly all actives have a fitted effect of over 60% in size
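Substrate mix (final 50 mM imidazole pH 7.2, 50 mM KCl, 7 mM MgCl2, 10 uM ATP, 0.01% Tween 20, 0.05% BSA) plus pin-tool compound, then Kinase-Glo detection mix; 8 min ambient, luminescence read.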
Rab9 promoter act = Rab9 promoter activation; Potency, µM (highest dose often 9.22 µM), for inactives: at the top dose activation, negative = inhibition, most hits filed as activators; Huh7 Rab9 promoter-luciferase reporter, luminescence, 24 h; 2.8% of 320,000 active; AID 485297; further: % of control where 0% means no effect; nearly all actives have a fitted effect of over 60% in size
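Promoter activation is measured as luciferase luminescence in Huh7 cells stably transfected with a Rab9 promoter–luciferase construct, following 24 h compound exposure at 37 °C and 10 min reagent incubation at ambient temperature.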
ELG1 genotoxic = induces genotoxicity in HEK293T cells with luciferase-tagged ELG1 | HEK293T ELG1-luciferase reporter, luminescence, 16 h | 1.3% of 330,000 active | Potency, µM (doses to about 46 µM), without a hit: top-dose activity change, positive = activation, most hits filed as activators; further: % of control where 0% means no effect; nearly all actives have a fitted effect of over 60% in size
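Luminescence read-out: rising ELG1-luciferase signal, reflecting elevated ELG1 protein under genetic stress, flags genotoxic compounds. Cells were treated for 16 hr at 37 °C before ONE-Glo detection.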
Active calls of the source: *; ? = inconclusive; . = not tested or not shown; [ ] = remark or other dose. The call rests on the fitted dose curve; in most records, active means well fitted curve in the direction sought with a large enough effect; inconclusive means small, poorly fitted or top-dose-only effect, or another doubt; inactive means no such curve, though single readings can be large; an effect the other way counts as inactive or inconclusive. Potency means the concentration at half of the fitted maximal effect.

SMILES	NPC1 prom act	SMN2 splice enh	FLuc counter	KinaseGlo FLuc	Rab9 promoter act	ELG1 genotoxic
CCc1ccccc1NC(=O)/C(C#N)=C/c1ccc(Sc2ccccc2)o1	0%	-26%	?	1%	-4%	-4%
Cc1ccc(Cl)cc1N1CCN(C(=O)CCS(=O)(=O)c2cc(Br)cc3c2N(C(=O)C2CC2)CC3)CC1	.	-2%	-16%	.	.	.
CCOc1ccccc1CNC(=O)CCCn1c(=O)c2cccn2c2ccc(F)cc21	.	.	-14%	.	.	.
C=CCC1(CC=C)CCCN1C(=O)C1CCC(=O)N(CCc2ccc(OC)cc2)C1 (stereo unspecified)	2.5µM*	.	11µM*	.	2.5µM*	?
CCOC(=O)COc1ccccc1/C=N\NC(=O)c1cc2c(ccc3ccccc32)o1	-4%	.	24µM*	.	0%	-1%
O=C(Nc1ccc(NC(=O)c2cc3ccccc3o2)cc1)c1ccccc1	.	-15%	-1%	.	.	.
O=C(CSc1ccccn1)Nc1nc2ccccc2s1	22%	19%	?	-1%	21%	?
Cc1cccc(C)c1NC(=O)Cn1c(=O)n(Cc2ccc3c(c2)OCO3)c(=O)c2oc3ccccc3c21	.	.	-1%	.	.	.
O=C(Nc1ccc(C(F)(F)F)cc1)c1ccc2ncsc2c1	3.5µM*	.	13µM*	.	3.5µM*	?
Cc1nnc(SCC(=O)Nc2ccc3c(c2)OCCO3)n1N	-5%	17%	-11%	-3%	-1%	-4%
CC(C)(C)c1ccc(-c2nc(O)c(CC(=O)O)s2)cc1	-2%	.	1.9µM*	.	17%	3%
COc1ccc(/C(C)=N/Nc2nccnc2Cl)cc1	?	.	7.6µM*	.	1.8µM*	?
C=CCn1c(SCC(=O)Nc2ccc(N3CCOCC3)cc2)nnc1-c1ccncc1	8%	.	?	.	9%	1%
CCN(CC)S(=O)(=O)c1ccc(C(=O)NNC2=NS(=O)(=O)c3ccccc32)cc1	-1%	.	-13%	.	-3%	2%
Cc1cccc(OCCCC(=O)Nc2ccc(Br)cc2)c1	2%	14%	-1%	2%	-5%	1%
O=C(Oc1ccc(C(=S)N2CCOCC2)cc1)c1ccccc1F	-3%	.	?	.	6%	5%
Cc1ccc(C(=O)N2CCCCC2CCN2CCCCC2)cc1 (stereo unspecified)	.	3%	-1%	.	.	.
O=C(Nc1ccc2nc(-c3ccco3)c(-c3ccco3)nc2c1)NC1CC1	18%	-19%	6µM*	-2%	28%	0%
COc1ccc(OCC(=O)N/N=C/c2ccc(N(C)C)cc2)cc1	0%	13%	13µM*	-3%	3%	0%
CC(C)(Oc1ccc(Cl)cc1)C(=O)Nc1ccc2oc(=O)ccc2c1	2%	.	1%	.	-2%	-3%
Cc1cc(C)n(CCN(C)C(=O)CCc2nnc(CCC3CCCCC3)o2)n1	?	.	15µM*	-1%	?	?
COc1cccc(CN(C)C(=O)c2cc(COc3ccc4ncccc4c3)on2)c1	-27%	.	-14%	2%	-56%	-12%
O=c1c2c3c(sc2nc2n1CCCC2)CCC3	2%	13%	0%	2%	7%	3%
O=C(Cc1csc(NC(=O)Nc2ccc(Cl)cc2)n1)NC1CCCC1	17%	.	4.8µM*	.	-3%	0%
O=C(CCc1nnc(C2(c3ccc(Cl)cc3)CCC2)o1)N1CCCC1	?	.	17µM*	.	?	?
SMILES	NPC1 prom act	SMN2 splice enh	FLuc counter	KinaseGlo FLuc	Rab9 promoter act	ELG1 genotoxic
O=C(CSc1nc2ccccc2s1)N1CCCCC1	2.8µM*	20µM*	24µM*	17%	3.5µM*	?
CCOc1ccccc1NC(=O)Nc1cc(C(=O)NCc2ccc(C)cc2)ccc1N1CCCC1	.	.	-2%	.	.	.
c1ccc2c(c1)nnn1c3ccccc3nc21	1.1µM*	-49%	4.8µM*	13µM*	25%	1.6µM*
CC1(C)Cc2c(sc(NC(=O)c3ccco3)c2C#N)CO1	1.6µM*	?	1.9µM*	1%	3.2µM*	?
O=C(Nc1ccc2c(c1)OCCO2)c1ccc(Cl)c([N+](=O)[O-])c1	-3%	18µM*	?	-3%	-1%	?
CCOC(=O)C(=O)Nc1ccc(Oc2ccccc2)cc1	-3%	5%	15µM*	-8%	-27%	4%
CCc1nc(NC(C)(C)C)c2cnn(-c3ccccc3)c2n1	?	.	19µM*	.	?	?
CN(C(=O)COC(=O)c1sc2ccccc2c1Cl)C1CCCCC1	0%	-7%	?	3%	-4%	-1%
CCN1C(=NCCCCO)N[C@@H](c2ccccc2)C(C(=O)OC)=C1C	-1%	.	4%	.	3%	.
Nc1c(OCC(=O)O)ccc2cc(S(=O)(=O)O)ccc12	.	5%[9.22 µM]	.	0%[7.66 µM]	.	.
CC(=O)c1sc(N/N=C\c2ccc(Br)cc2)nc1C	?	?	5.4µM*	0%	?	?
O=C(O)C[C@H]1OCC=C2C[N@@+]3([O-])CC[C@]45c6ccccc6N[C@@H]4[C@@H]1[C@H]2C[C@H]53	.	8%[9.22 µM]	.	-6%[7.66 µM]	.	.
COc1ccc(Cl)cc1NC(=O)C(=O)N/N=C/c1cc(C)n(-c2ccc(C)cc2)c1C	-3%	9%	3.4µM*	-4%	-1%	1%
COc1ccccc1/C=C1/C(=O)N(c2ccccc2)N=C1C	-1%	.	27µM*	.	0%	0%
CCOc1ccc(Br)cc1C(=O)N/N=C/c1cccnc1	2%	.	-6%	.	-5%	3%
CCCc1ccc(-c2cc(C(=O)N3CCN(c4ccccn4)CC3)c3ccccc3n2)cc1	?	.	0.11µM*	.	?	?
Cc1ccc(C(=O)OCC(=O)c2ccc(Cl)s2)s1	1%	.	2.7µM*	-2%	21%	?
CCOc1cccc(NC(=O)/C(C#N)=C/c2cccnc2)c1	-6%	.	17µM*	.	-1%	0%
Cc1ccc(-c2cc(C(=O)NCCc3ccc(S(N)(=O)=O)cc3)c3ccccc3n2)cc1	4%	-2%	6µM*	-7%	14%	-9%
Cc1ccc(NC(=O)c2ccc3c(c2)NC(=O)c2ccccc2S3)cc1	.	-58%	2%	.	.	.
CCN1CCN(c2c(S(=O)(=O)c3ccc(C)c(C)c3)cnc3cc(OC)c(OC)cc23)CC1	.	-9%	-6%	.	.	.
Cc1nc2ccccn2c1C(=O)N/N=C/c1ccc([N+](=O)[O-])o1	-9%	-37%	-6%	-1%	-6%	-7%
COc1ccc(N2C(=O)C(CC(=O)Nc3ccccc3)N(CCC3=CCCCC3)C2=O)cc1 (stereo unspecified)	.	0%	1%	.	.	.
CN(C)c1ccc(N=Nc2ccccc2C(=O)OCC(=O)N2CCCCCC2)cc1	18%	25µM*	?	-5%	22%	1%
COC1=C(Nc2ccc(O)cc2)C(=O)c2ccccc2C1=O	13%	-18%	?	-17%	3%	1%
